Screening data: PubChem BioAssay, National Center for Advancing Translational Sciences (NCATS)
NS1 function inh: qHTS Assay for Inhibitors of Influenza NS1 Protein Function; Potency, µM (highest dose often 46.1 µM); 0.4% of 270,000 active; AID 2326, 2010; calls by dose curve; further: actives are rising curves; nearly all actives have a fitted effect of over 50% in size
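In this qHTS, NS1 from influenza A is expressed in budding yeast, where it slows growth. Cells are switched from glucose to 2% galactose medium (pH 6.0, -URA), treated with compound, and growth recovery is read at OD600.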
Pf growth 96h: Primary qHTS for delayed death inhibitors of the malarial parasite plastid, 96 hour incubation | Potency, µM (highest dose often 28.7 µM), most hits filed as inhibitors | AID 504834, 2011 | P. falciparum luciferase reporter growth, 96 h | 6.9% of 320,000 active
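Delayed-death screen, second-generation endpoint: infected erythrocytes, 2% hematocrit, 0.05% parasitemia final; 96 hours at 37 C, 5% CO2; luciferase detection reagent; luminescence decrease equals reduced growth.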
Pf growth 48h: Primary qHTS for delayed death inhibitors of the malarial parasite plastid, 48 hour incubation | 5.9% of 310,000 active | Potency, µM (series often up to 28.7 µM), most hits filed as inhibitors | P. falciparum luciferase growth in erythrocytes, 48 h
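Firefly luciferase activity from engineered P. falciparum reports growth; inhibitors lower the luminescent signal. Cultures contained 2% hematocrit erythrocytes at 0.1% final parasitemia.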
Cycloheximide cs: Cycloheximide Counterscreen for Small Molecule Inhibitors of Shiga Toxin. cell reporter, cycloheximide protein synthesis inhibition counterscreen. max response, %. 12% of 300,000 active. AID 2314, 2010; in the data active means max response mostly above about 13%, no sharp cut-off; inactive means mostly below about 14%; further: read at 38.3 µM for the half of the compounds with a filed dose
Shiga inhibitor: A qHTS for Small Molecule Inhibitors of Shiga Toxin; AID 2315, 2010; Vero cells, Shiga toxin protein synthesis inhibition reporter; 9.2% of 290,000 active; inhibition, % at 38.7 µM; in the data active means inhibition mostly above about 28%, no sharp cut-off; inactive means mostly below about 43%
Numbers stand for hits; - = inactive; ? = inconclusive; . = no result shown; + = active, no number; [ ] = another dose, or the depositor's remark. Sampled rows, rich in hits. Any-hit rate of the full collection: about 21%. Unless noted, the call rests on the fitted dose curve; in most records, active means well fitted inhibition curve with a large enough effect; inconclusive means small, poorly fitted or top-dose-only effect, or another doubt; inactive means no such curve, though single readings can be large or run the other way.

SMILES	NS1 function inh	Pf growth 96h	Pf growth 48h	Cycloheximide cs	Shiga inhibitor
O=C(NNS(=O)(=O)c1cc(Cl)c(Cl)cc1Cl)c1cccnc1	-	-	?	-	-
CC(C)OCCCN1C(=O)c2[nH]nc(-c3ccccc3O)c2C1c1cccc(Cl)c1 (centres undefined)	.	-	4.1µM	-	-
CC1CN(C(=O)COC(=O)COc2ccc(C#N)cc2)CC(C)O1 (centres undefined)	.	-	-	.	.
O/N=C1/CCSc2ccccc21	-	-	-	-	-
Cc1ccc(CSc2nnc(-c3ccccn3)n2N)cc1	-	-	-	23	107
CCOC(=O)c1c(C)[nH]c(N=Nc2ccc(C)cc2)c1C	-	.	-	31	-
O=C(CCCN1C(=O)/C(=C\c2ccco2)SC1=S)Nc1ccc(O)cc1C(=O)O	?	-	-	-	-
CC(C)CCn1nc(C(=O)Nc2nc3c(s2)CCCC3)c2ccccc2c1=O	-	?	10µM	-	-
O=C(NCc1cccnc1)C1CCCN(S(=O)(=O)c2ccc(Cl)cc2)C1 (centres undefined)	-	-	-	36.4	-
Cc1ccc(/C=C/c2nc3ccccc3c(=O)[nH]2)cc1	-	-	-	54	71
C=CCNC(=S)NNC(=O)c1ccc(Br)cc1	-	-	-	-	-
COc1cccc(/C=C2\SC(=O)N(CC(=O)NCCCn3ccnc3)C2=O)c1	-	-	-	-	28.9
O=C(c1cccs1)N1CCN=C1SCc1cccc(F)c1	-	-	-	-	-
CNC(=O)C(=O)NCCC1CCCCN1S(=O)(=O)c1cccs1 (centres undefined)	.	-	-	.	.
CCCCCn1c(SCC(=O)OC)nc2c1c(=O)[nH]c(=O)n2C	-	-	.	-	-
CCOCc1nnc(NC(=O)c2ccc(OC)cc2)s1	-	-	-	22.5	48.1
C/C(CC(=O)Nc1ccc(N(C)C)cc1)=N\NC(=O)c1ccc(Cl)cc1	-	-	-[0.00184 µM]	27	-
COc1ccc(CCc2nnc(CCC(=O)N(C)Cc3ccnc4ccccc34)o2)cc1	-	?	-	30	23
O=C(CSc1nnc(Cc2ccccc2)n1-c1cccc(Cl)c1)N1CCOCC1	-	-[5.75 µM]	-	-	-
CCOc1ccc(NC(=O)Cn2cc(C(=O)C3CC3)c3ccccc32)cc1	-	5.9µM	-	-	-
C[C@H]1CCC/C=C/[C@@H]2C[C@H](O)C[C@H]2[C@H](O)/C=C/C(=O)O1	.	2.94µM	2.08µM	-	-
CCOC(=O)C(NC(=O)C(Cc1ccc(N(CCCl)CCCl)cc1)NC(C)=O)C(C)C (centres undefined)	-	-	-	-	-
CC(NC(=O)c1ccco1)C(c1cccs1)N1CCN(c2ccc(F)cc2)CC1 (centres undefined)	-	.	7.38µM	-	-
CCOC(=O)c1c(C)[nH]c(N=Nc2ccccc2)c1C	-	-	.	54	82
Cc1ccc(N/C=C(/C#N)c2ccsc2)cc1	-	-	-	41	132
SMILES	NS1 function inh	Pf growth 96h	Pf growth 48h	Cycloheximide cs	Shiga inhibitor
O=C(CCc1c[nH]c2ccccc12)OCc1cccc([N+](=O)[O-])c1	-	-	-	-	-
C/C(=N\NC(=O)c1cc2ccccc2cc1O)c1cccs1	-	-	-	37	80
Nc1nc(NCCO)nc(N2CCCCCC2)c1[N+](=O)[O-]	-	-	-	-	-
CS(=O)(=O)c1ccc2nc(NC(=O)c3ccc(NS(=O)(=O)c4cccc([N+](=O)[O-])c4)cc3)sc2c1	-	?	?	-	-
Brc1ccc(-c2csc(NC3=NCCCCC3)n2)cc1	-	13.1µM	-	24.4	-
CCOc1ccc(CC(=O)NNC(=S)NCCc2ccccc2)cc1	-	-	?	-	-
Oc1ccccc1N=Cc1sc2ccccc2c1Cl	-	?	?	40	29
CCOc1cc(Br)c(CC(=O)O)cc1OCC	-	-	-	-	-
CC1(c2ccccc2)NC(=O)N(CC(=O)Nc2nc(-c3ccccn3)cs2)C1=O (centres undefined)	.	?	-	.	.
COc1cc(C2NC(=O)CCC2[N+](=O)[O-])c(OC)cc1Br (centres undefined)	-	6.57µM	-	-	-
COc1ccc(CCC(C)Nc2cccc(F)c2)cc1 (centres undefined)	-	?	?	18	-
O=C(NCCS(=O)(=O)N1CCN(Cc2ccccc2)CC1)c1ccc(F)cc1	.	-	-	.	.
NC(=O)c1cc(C(=O)c2ccccc2Cl)c[nH]1	-	-	-	-	-
O=C(c1ccncc1)N1CCCC(N2CCN(c3ccc(F)cc3)CC2)C1 (centres undefined)	-	-	-	27.3	38.8
Cc1ccc(C(C(=O)NC2CCCCC2)N(CC2CCCO2)C(=O)CCCC(=O)Nc2ccccn2)cc1 (centres undefined)	-	?	?	-	-
COc1ccc(CCNC(=O)Cn2cnc3c(cnn3C(C)(C)C)c2=O)cc1OC	-	10µM	-	-	-
CNC(=S)N1CCN(C(=O)C2CCCO2)CC1 (centres undefined)	-	-	-	-	-
CC(=O)Nc1cccc(NC(=O)CSc2ncc(-c3ccc(Cl)cc3)n2Cc2ccco2)c1	-	?	?	-	-
O=C(c1cccc(F)c1)N1CCCC(C(=O)N2CCCCCC2)C1 (centres undefined)	-	-	-	-	-
COc1ccc(Oc2cc(C(F)(F)F)cnc2C(N)=O)cc1	-	.	-	-	-
COc1ccc2nc(N(CCN(C)C)C(=O)c3ccc4ccccc4c3)sc2c1	-	-	-	-	-
CC(c1ccccc1)N1C(=O)CC(Sc2ncccc2C(=O)O)C1=O (centres undefined)	-	2.1µM	-	-	-
COc1ccc(OC)c(C2=NOC(C(=O)NCc3ccco3)C2)c1 (centres undefined)	-	-	.	-	-
Cc1cccc(C(=O)Nc2nc3ccc(S(C)(=O)=O)cc3s2)c1	-	-	-	36	88
O=C(NNC(=O)c1cc2ccccc2cc1O)c1cccs1	-	-	.	45	109
SMILES	NS1 function inh	Pf growth 96h	Pf growth 48h	Cycloheximide cs	Shiga inhibitor
COc1ccc(S(=O)(=O)N2CCC(CN3C(=O)c4cccc5cccc(c45)C3=O)CC2)cc1	?	1.47µM	?	-	-
CC1CCC2(CC1)SCC(=O)N2c1ccc(F)cc1 (centres undefined)	-	-	-	-	-
O=C(Cc1ccccc1)N1CCN(C/C=C/c2ccccc2)CC1	-	3.29µM	-	-	-
COC(=O)C1=C(c2ccc(-c3ccccc3)c(F)c2)C[C@@H]2CC[C@H]1N2C(=O)NCCOc1ccc(OC)cc1	.	?	7.38µM	.	.
CCn1c(SCC(=O)Nc2ccc3c(c2)OCCO3)nnc1-c1cccs1	-	?	.	-	-
O=C(CCNS(=O)(=O)c1cccc2nsnc12)NC1CCCc2ccccc21 (centres undefined)	-	?	-	-	-
Cc1cc[n+](CC(=O)c2cc3ccccc3oc2=O)cc1	?	?	-	60.4	+
Cc1ccnc2nc(C(=O)OCC(=O)Nc3ccccc3C(C)(C)C)nn12	.	-	-	-	-
CCOc1ccc(NC(=O)CN(C)CC(=O)Nc2ccc(Br)cc2F)cc1OCC	.	-	-	-	-
Cc1ccc(NC(=S)N/N=C2\CC3CC=CC23)c(C)c1 (centres undefined)	.	?	-	20.1	-
